This note sets out measurements from PubChem BioAssay (Tox21).

Where “and” joins values, the source holds several entries; their conditions need not be identical. Equal entries are not always repeated. Results filed as inconclusive are left out. A structure can be active in one record and inactive in another. Calls of active or inactive are those of the source. Unless noted, the call rests on the fitted dose curve; in most records, active means well fitted curve in the direction sought with a large enough effect in the repeat runs; inconclusive means weak or mixed curves; inactive means no such curve, though single readings can be large; an effect the other way counts as inactive or inconclusive.

Test [1] in a line: qHTS assay to identify small molecule agonists of the vitamin D receptor (VDR) signaling pathway - cell viability counter screen (AID 743224). Further: nearly all actives have a fitted effect of over 50% in size. Further: potency means the concentration at half of the fitted maximal effect. An outline of the steps:
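Cytotoxicity counter screen: VDR-bla cells, 16 h compound exposure at 37C, 5% CO2; CellTiter-Glo luminescence, 30 min RT, same wells as bla read.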
A general note: Quantitative high-throughput screening tests each substance at several concentrations.

A short description of test [2]: qHTS assay to identify small molecule agonists of the endoplasmic reticulum stress response signaling pathway (AID 1159516; active means well fitted activation curve with a large enough effect in the signal ratio in the repeat runs, not every such curve was filed as active; the % refers to the signal ratio). The procedure, abridged:
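HeLa ESRE-bla reporter line; cpd 5 h, 37 C/5% CO2; LiveBLAzer B/G FRET substrate 2 h RT; ex 405, em 460/530 nm.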

Test [3] can be described thus: qHTS assay to identify small molecule agonists of the endoplasmic reticulum stress response signaling pathway - cell viability counter screen (AID 1159517; calls by dose curve; further: nearly all actives have a fitted effect of over 50% in size; further: potency means the concentration at half of the fitted maximal effect). An outline of the steps: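 Steps: seed 1,500 ESRE-bla HeLa cells per well; incubate overnight at 37 C, 5% CO2; add compounds in DMSO for 5 hr; run FRET substrate 2 hr RT; add CellTiter-Glo, wait 30 min, read luminescence.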

For test [4], the target named is Nuclear receptor ROR-gamma (Homo sapiens) (UniProt P51449). Description: qHTS assay to identify small molecule antagonists of the retinoid-related orphan receptor gamma (ROR-gamma) signaling pathway (AID 1159521; further: nearly all actives have a fitted effect of over 50% in size; further: potency means the concentration at half of the fitted maximal effect). The procedure, abridged:
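Screening format: cell-based luciferase reporter in CHO cells with doxycycline-inducible RORγ. Compound pre-exposure lasts 2 h, doxycycline is 1 uM final, induction runs 16 h at 37 C, and ONE-Glo luminescence is read.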

Test [5] can be described thus: qHTS assay to identify small molecule antagonists of the retinoid-related orphan receptor gamma (ROR-gamma) signaling pathway - cell viability counter screen (AID 1159520). Further: nearly all actives have a fitted effect of over 50% in size. Further: potency means the concentration at half of the fitted maximal effect. The procedure, abridged: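 Tet-on ROR gamma CHO cells were given compounds for 2 hr, then doxycycline hyclate at 1 uM final, and incubated 16 hr at 37 C. Viability was measured as ATP content by CellTiter-Glo luminescence.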

Test [6] in a line: qHTS assay to identify small molecule agonists of the AP-1 signaling pathway - cell viability counter screen (AID 1159525; calls by dose curve; further: nearly all actives have a fitted effect of over 55% in size; further: potency means the concentration at half of the fitted maximal effect). An outline of the steps: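 Same-well cytotoxicity counter screen of the Tox21 10K library in ME-180 cells. The readout is ATP-dependent luminescence after 5 h compound treatment. Data are normalised to DMSO and tetra n-octyl ammonium bromide controls.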
Test [7] in a line: qHTS assay to identify small molecule agonists of the AP-1 signaling pathway (AID 1159526; calls by dose curve; further: potency means the concentration at half of the fitted maximal effect).
The nature of test [8]: qHTS assay to identify small molecule antagonists of the vitamin D receptor (VDR) signaling pathway - cell viability counter screen (AID 743225). Further: nearly all actives have a fitted effect of over 50% in size. Further: potency means the concentration at half of the fitted maximal effect. An outline of the steps:
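In this counter screen, VDR-bla HEK 293T cells receive test compound plus 3 nM final calcitriol for 16 h at 37C. Room-temperature steps of 2 h with the beta-lactamase substrate, then 30 min with CellTiter-Glo, precede the luminescence read.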

The target of test [9] is Retinoic acid receptor RXR-alpha (Homo sapiens) (UniProt P19793). Description: qHTS assay to identify small molecule agonists of the RXR signaling pathway (AID 1159527; calls by dose curve; further: nearly all actives have a fitted effect of over 35% in size). The procedure, abridged: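 Fluorescence ratio readout (460 vs 530 nm) from GeneBLAzer RXR-alpha HEK 293T cells after 16 hr compound treatment; cells seeded 5 hr beforehand in low-serum, charcoal-stripped medium.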
Sequence of Retinoic acid receptor RXR-alpha (Homo sapiens) (P19793 whole entry, looked up): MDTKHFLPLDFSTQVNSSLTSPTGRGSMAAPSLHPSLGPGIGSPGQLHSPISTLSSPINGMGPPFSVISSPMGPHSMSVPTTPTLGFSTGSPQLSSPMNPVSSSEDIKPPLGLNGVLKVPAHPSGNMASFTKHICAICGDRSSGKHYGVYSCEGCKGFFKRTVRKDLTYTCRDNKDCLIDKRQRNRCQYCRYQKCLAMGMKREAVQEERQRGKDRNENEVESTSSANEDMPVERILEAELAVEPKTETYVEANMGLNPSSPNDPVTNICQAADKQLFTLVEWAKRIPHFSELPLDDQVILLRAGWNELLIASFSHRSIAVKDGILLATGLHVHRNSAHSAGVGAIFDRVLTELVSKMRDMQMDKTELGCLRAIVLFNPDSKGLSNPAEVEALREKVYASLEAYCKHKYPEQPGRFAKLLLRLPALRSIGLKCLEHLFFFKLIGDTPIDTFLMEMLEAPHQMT

On to `CC(C)N1C(=O)N(c2ccccc2)CSC1=NC(C)(C)C`, for which the Potency in [1] is 49 µM (active); in [4] it was 43.3 µM (active). Moreover, the Potency result in [2] and in test [3] was “inactive” in each case.
In the case of `CS(=O)(=O)c1ccc(C(=O)C2C(=O)CCCC2=O)c([N+](=O)[O-])c1`, the Potency result in test [2], in [5] and in test [6] was “inactive” in each case.
Consider `c1ccc2c(c1)OCC(C1=NCCN1)O2` (centres undefined), for which the Potency entry in [1], in test [2], in [3], in [6] and in [7] was “inactive” throughout. The Potency in test [4] was 23.7 µM (active).
In the case of `Nc1ccccc1C(=O)Oc1ccc2ccccc2c1`, the Potency result in test [1], in test [2] and in test [4] was “inactive” in each case. For the same compound, the Potency in test [3] is 43.6 µM (active).
Turning to `CC(C)(C)c1ccc(CSc2cnn(C(C)(C)C)c(=O)c2Cl)cc1`, the Potency entry in test [2], in test [3], in [6] and in test [7] was “inactive” in each case. For the same compound, the Potency in test [4] is 0.154 µM (active).
As for `C[C@]12CC[C@H]3[C@@H](CCC4=CC(=O)CC[C@@]43C)[C@@H]1CC[C@@H]2O`, the Potency result in [1], in test [8], in [2], in test [3], in test [5] and in [6] was “inactive” throughout.
In the case of `C[C@]12Cc3nonc3C[C@@H]1CC[C@@H]1[C@@H]2CC[C@@]2(C)[C@H]1CC[C@]2(C)O`, the Potency entry in test [1], in [8] and in test [2] was “inactive” throughout. Further, the Potency in test [4] was 7.5 µM (active).
For the compound `O=[N+]([O-])c1c2ccccc2cc2ccccc12`, the Potency result in test [3], in test [5], in test [4] and in [6] was “inactive” in each case.
Consider `Nc1ccc(Sc2ccc(N)cc2)cc1`, for which the Potency entry in test [1], in test [3], in test [5], in [4] and in [6] was “inactive” each time.
As to `ClC1=C(Cl)[C@]2(Cl)[C@H]3[C@H]([C@H]4C=C[C@H]3C4)[C@@]1(Cl)C2(Cl)Cl`, the Potency result in test [1], in test [8], in [2], in [6] and in test [7] was “inactive” in each case.
As to `CCCN(CCC)CCc1c[nH]c2ccccc12`, the Potency entry in test [1], in [8], in [2], in [3], in test [5] and in test [6] was “inactive” each time. Besides, in [7], the Potency was 43.1 µM (active).
Consider `Cc1cc(C(F)(C(F)(F)F)C(F)(F)F)ccc1NC(=O)c1cccc(I)c1C(=O)NC(C)(C)CS(C)(=O)=O`, for which the Potency entry in test [1], in [8], in test [2], in test [3], in [5] and in [6] was “inactive” in each case. The result in [9] was inactive.
Consider `CC(C)(C)C(O)/C(=C\c1ccc(Cl)cc1Cl)n1cncn1` (centres undefined), for which the Potency was 59.3 µM (active) in test [1], 52.8 µM (active) in [8] and 41.6 µM (active) in test [4]. Moreover, the Potency result in test [2] and in test [3] was “inactive” each time.
With `ClC1=C(Cl)C2(Cl)C3C(Cl)C(Cl)CC3C1(Cl)C2(Cl)Cl` (centres undefined), the Potency in test [1] is 24.5 µM (active) and 17.4 µM (active); in [3], 49 µM (active); in test [5], 68.4 µM (active); in test [4], 27.2 µM (active) and 61.1 µM (active); in test [6], 24.5 µM (active) and 34.7 µM (active).
As to `O=C(NC(=O)c1c(F)cccc1F)Nc1cc(Cl)c(OC(F)(F)C(F)F)c(Cl)c1`, the Potency result in test [1], in [8], in test [3], in [5], in test [4] and in test [6] was “inactive” each time. Further, in [7], the Potency result was “inactive”.
Consider `CC(=O)O[C@H]1CC[C@@]2(C)C(=CC[C@@H]3[C@@H]2CC[C@]2(C)C(=O)CC[C@@H]32)C1`, for which the Potency result in test [1], in test [8], in test [2] and in test [5] was “inactive” in each case. Also, the Potency in [4] is 48.6 µM (active).
On to `CCOCCOC(C)=O`, for which the Potency entry in [2], in [4], in test [6] and in test [7] was “inactive” in each case.
For `O=C(CCCN1CCC2(CC1)C(=O)NCN2c1ccccc1)c1ccc(F)cc1`, the Potency entry in test [3], in test [5], in [4] and in test [6] was “inactive” in each case.
With `O=C1NCN(c2ccccc2)C12CCN(CC1COc3ccccc3O1)CC2` (centres undefined), the Potency entry in [1], in [2], in [5], in test [4], in test [6] and in [7] was “inactive” in each case.
Regarding `Clc1ccc(C(Cl)(Cl)Cl)c(Cl)c1`, the Potency result in test [1], in [2], in test [5], in test [4], in [6] and in [7] was “inactive” throughout. In addition, in [9], the compound was called inactive.
For `CC1(C)CC/C(=C/c2ccc(Cl)cc2)C1(O)Cn1cncn1` (centres undefined), the Potency in test [1] was 54.6 µM (active); in [4], 24.2 µM (active). Besides, the Potency entry in [2], in test [5] and in test [6] was “inactive” each time.
Consider `COc1ccc(N)cc1N`, for which the Potency entry in [8], in test [2] and in test [3] was “inactive” each time. Besides, the Potency in test [4] is 7.08 µM (active) and 14.7 µM (active); in test [6], 50.5 µM (active) and inactive. Further, the outcome in test [9] was inactive.
With `CC(=O)Nc1ccc2c(c1)Cc1ccccc1-2`, the Potency entry in test [1], in test [8], in test [2], in [5], in test [4] and in test [6] was “inactive” each time. The Potency result in [7] was “inactive”. The result in test [9] was inactive.
With `O=[N+]([O-])c1ccc(Oc2ccc(C(F)(F)F)cc2[N+](=O)[O-])cc1`, the Potency entry in [1], in test [2], in [3], in test [4], in test [6] and in [7] was “inactive” each time.
Take `CC(Cc1ccc(C(C)(C)C)cc1)CN1C[C@@H](C)O[C@@H](C)C1` (some centres undefined): the Potency entry in [8], in test [3], in [5], in test [4], in test [6] and in [7] was “inactive” throughout. For the same compound, the compound was called inactive in test [9].
Turning to `O=C(CBr)c1ccc(O)cc1`, the Potency entry in test [2], in test [3] and in test [6] was “inactive” each time. Also, the Potency in test [4] is 48.6 µM (active). For the same compound, in test [9], the compound was classed as inactive.
For the compound `O=C(CCl)C(Cl)Cl`, the Potency entry in test [3] is “inactive”. Also, the Potency in test [5] was 27.6 µM (active); in [4] it was 6.17 µM (active).
`N#C/C=C/C#N`: the Potency entry in test [1], in [8], in test [3], in test [5], in test [4] and in test [6] was “inactive” in each case. For the same compound, the Potency entry in [7] was “inactive”. The compound was called inactive in test [9].
On to `CC(C)CCCCCCCOP(=O)(Oc1ccccc1)Oc1ccccc1`, for which the Potency entry in test [1], in test [8], in [2] and in [3] was “inactive” in each case.
Regarding `COc1cccc(C(=O)CCN[C@@H](C)[C@H](O)c2ccccc2)c1`, the Potency in test [1] is 33.5 µM (active). Also, the Potency result in test [2], in [5] and in test [6] was “inactive” throughout.
For `N#C/C=C/c1ccccc1`, the Potency result in test [5], in test [4], in [6] and in [7] was “inactive” throughout. Also, the compound was classed as inactive in test [9].
Regarding `Clc1ccc(Oc2ccccc2)cc1`, the Potency entry in test [5], in test [4], in test [6] and in test [7] was “inactive” in each case. The call in [9] was inactive.
On to `N#Cc1ccc(O)cc1`, for which the Potency result in test [5], in [4], in [6] and in test [7] was “inactive” throughout. In test [9], the compound was classed as inactive.
Turning to `COc1ccc([N+](=O)[O-])cc1O`, the Potency result in test [5], in test [4], in test [6] and in test [7] was “inactive” in each case. For the same compound, the compound was called inactive in test [9].
Consider `CCOC(=O)c1ccccc1S(=O)(=O)NC(=O)Nc1nc(Cl)cc(OC)n1`, for which the Potency result in test [5], in test [4], in test [6] and in test [7] was “inactive” each time. Also, the compound was called inactive in test [9].
For `C=CCOC(N)=O`, the Potency result in [5], in test [4], in test [6] and in [7] was “inactive” throughout. Besides, the compound was called inactive in test [9].
For `O=C(Cl)c1ccc(Cl)cc1`, the Potency result in [5], in [4], in test [6] and in test [7] was “inactive” throughout. Moreover, the outcome in test [9] was inactive.
Turning to `O=[N+]([O-])c1cc(Cl)ccc1Cl`, the Potency entry in [5], in test [4], in test [6] and in test [7] was “inactive” throughout. Moreover, the result in test [9] was inactive.
